Assay results as given in PubChem BioAssay (NCI).
About 79,000 compounds went through this panel and 15% of them were active in at least one assay; those are over-represented in the sample as a whole. The source made the active and inactive calls. Rule as the data show it: active = growth inhibition above about 70%; inactive = the rest. Where a SMILES comes first, the peptide text is derived from it. The star is where a group is joined. OtBu = CC(C)(C)O*

Assays:
[1] = NCI Yeast Anticancer Drug Screen. Data for the rad50 strain (AID 155);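 also: 0% = growth of vehicle-only cultures of the same strain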; details: S. cerevisiae rad50 strain growth inhibition; at 50.0 µM; active compounds read high
Summary of the method: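 DNA repair mutant yeast, compound exposure, growth read-out; inhibition is taken relative to vehicle.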

[2] = NCI Yeast Anticancer Drug Screen. Data for the mec2-1 strain (AID 157); details: S. cerevisiae mec2-1 strain, at 50.0 µM, active compounds read high
Summary of the method: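 Test agents were screened against the mec2-1 yeast strain, with defined DNA repair or cell cycle alteration. Growth was scored as inhibition against vehicle-only controls.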

[3] = NCI Yeast Anticancer Drug Screen. Data for the sgs1 mgt1 strain (AID 161);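 also: 0% = growth of cultures given vehicle only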; details: S. cerevisiae sgs1 mgt1 strain, at 50.0 µM, active compounds read high
Summary of the method: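 Test agents were incubated with a DNA-repair-mutant yeast strain. Growth was then read and compared against vehicle-treated controls.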

[4] = NCI Yeast Anticancer Drug Screen. Data for the cln2 rad14 strain (AID 165);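 also: 0% = growth equal to vehicle treated cultures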; details: S. cerevisiae cln2 rad14 strain, at 50.0 µM, active compounds read high
Summary of the method: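 Growth of compound-exposed yeast (cln2 rad14 genotype) measured and expressed as inhibition relative to vehicle.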

[5] = NCI Yeast Anticancer Drug Screen. Data for the bub3 strain (AID 167); details: S. cerevisiae bub3 mutant strain, at 50.0 µM, active compounds read high
Summary of the method: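 In this screen, a yeast mutant lacking normal mitotic checkpoint function is challenged with compound. Relative growth versus vehicle gives the inhibition value.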

[6] = NCI Yeast Anticancer Drug Screen. Data for the mlh1 rad18 strain (AID 175); details: S. cerevisiae mlh1 rad18 strain growth inhibition; at 50.0 µM; active compounds read high
Summary of the method: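 In this whole-cell yeast screen, a strain with altered DNA damage repair is challenged with compound, and its growth is measured against matched vehicle-treated controls.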

Measured: growth inhibition

CCCCCCC[CH2][Sn]1([CH2]CCCCCCC)[O]C2C(CO)OC(n3ccc4c(N)ncnc43)C2[O]1 (stereo unspecified)
active: [4] 70.2%
inactive: [1] -0.4% | [2] 15.2% | [3] 18.1% | [5] 4.45% | [6] -0.85%

N#CC(C(=N/NC(N)=S)/C(=N\NC(N)=S)C(C#N)c1ccccc1)c1ccccc1 (stereo unspecified)
inactive: [1] -34.5% | [2] -5.35% | [3] -30.8% | [4] -8.25% | [5] -14.2% | [6] -15.7%

CCCCCOS(C)(=O)=O
inactive: [1] -4.6% | [2] -14.2% | [3] 4.85% | [4] -36.5% | [5] 0.55% | [6] -20.1%

Nc1nc(-c2ccc(-c3ccccc3)cc2)cc(=O)[nH]1
inactive: [1] 0.25% | [2] 27.6% | [3] -4.8% | [4] -8.25% | [5] 7.5% | [6] -25.8%

COc1ccc2c(c1OC)C(O)N1CCc3cc4c(cc3C1=C2C(=O)c1ccccc1)OCO4 (stereo unspecified)
inactive: [1] 6.75% | [2] 14.2% | [3] 0.5% | [4] -5.3% | [5] 28.1% | [6] 22.8%

C(=Nc1ccc2c(c1)Cc1ccccc1-2)c1ccccn1
inactive: [1] 61.8% | [2] -35.5% | [3] 24.3% | [4] 16.9% | [5] -22.8% | [6] 49.4%

CCCCCCC(=O)N1CC(C)OC(C)C1 (stereo unspecified)
inactive: [1] 0.6% | [2] -6.4% | [3] 2.4% | [4] 0.1% | [5] -14.7% | [6] 4.8%

O=C(O)c1cc(C(=O)O)cc(N(CCO)CCO)c1
inactive: [1] -19.1% | [2] -6.45% | [3] -6.8% | [4] -17.6% | [5] 21.8% | [6] -14.2%

CCCCOC(C)OCCCC
inactive: [1] 9.3% | [2] -6.35% | [3] -3.4% | [4] 5.2% | [5] 5.65% | [6] -17%

C/C(C=C(C#N)C#N)=C\c1cccc(F)c1
inactive: [1] 55.7% | [2] 28.3% | [3] 50.6% | [4] 48.1% | [5] 17.5% | [6] 53.8%

Nc1c(Cl)cnn2nnnc12
inactive: [1] -7.5% | [2] -17.4% | [3] -15.6% | [4] -11.9% | [5] 2.95% | [6] -4.25%

O=S(=O)(O)c1cccc2c1oc1ccccc12
inactive: [1] 8.85% | [2] -37.4% | [3] -3.75% | [4] 19% | [5] -10.1% | [6] -19%

CCCCC(O)(CCCC)C(C)(C)C
inactive: [1] 3.7% | [2] 4.05% | [3] 0.6% | [4] -30.9% | [5] -0.2% | [6] 9.3%

COC(CN1C(=O)CSC1=S)OC
inactive: [1] 10.8% | [2] -1.65% | [3] 27.1% | [4] 17.2% | [5] 29.1% | [6] -6.8%

O=C(Nc1ccc(Cl)cc1)c1cc2cc(N=Nc3ccc(Br)cc3)ccc2oc1=O
inactive: [1] -18.1% | [2] 9.75% | [3] -13.3% | [4] -1.65% | [5] -23.9% | [6] -6.65%

CC(C)=CC1C(C(=O)SCc2cc3c(cc2Br)OCO3)C1(C)C (stereo unspecified)
inactive: [1] 0.95% | [2] -6.05% | [3] -10.2% | [4] 6.25% | [5] 5.6% | [6] 6.5%

CNc1ncnc2c1c(C(N)=S)cn2C1OC(CO)C(O)C1O (stereo unspecified)
inactive: [1] 0.1% | [2] -22.7% | [3] -13.7% | [4] 2.2% | [5] 0.95% | [6] 12.5%

CCCC(CC)(CC)CO
inactive: [1] -21.6% | [2] -6.9% | [3] -16.4% | [4] 12.1% | [5] -10.4% | [6] -6.15%

CCc1ccccc1O
inactive: [1] 6.1% | [2] -7.6% | [3] 3.3% | [4] -25% | [5] -11.7% | [6] 1.4%

C/C(CC1CC=CCC1)=N\NC(N)=O (stereo unspecified)
inactive: [1] -16.1% | [2] -4.7% | [3] -2.6% | [4] -20.5% | [5] -3.8% | [6] 30.8%

CC(C)CC(NC(=O)C1CCCN1)C(=O)NC(CC(C)C)C(=O)OC(C)(C)C (stereo not drawn) (H-Pro-Leu-Leu-OtBu; configuration not given here)
inactive: [1] 30.2% | [2] 26.6% | [3] 29.1% | [4] 19% | [5] -4.15% | [6] 30.9%

Cc1cn(C2CCN(CC3COC(C)(C)O3)O2)c(=O)[nH]c1=O (stereo unspecified)
inactive: [1] -13.5% | [2] -11.9% | [3] -26.3% | [4] -24.9% | [5] -5.35% | [6] -19.6%

O=C(Nc1ncc([N+](=O)[O-])s1)c1cc(Cl)cc(Cl)c1
active: [3] 77.9% | [6] 74.3%
inactive: [1] 60.5% | [2] 61% | [4] 53% | [5] 57.5%

CC(c1ccccc1)N1COc2cc3c(cc2C1)OCN(C(C)c1ccccc1)C3 (stereo unspecified)
inactive: [1] -21.2% | [2] -2.95% | [3] -29.8% | [4] -11.8% | [5] -6.8% | [6] -17.4%

Clc1cc2nnn(C3CCCCO3)c2cc1Cl (stereo unspecified)
inactive: [1] 9.75% | [2] -3.05% | [3] -23.4% | [4] -12.3% | [5] -0.9% | [6] 14.4%

OC12C=CC(CCCC1)O2 (stereo unspecified)
inactive: [1] 0.35% | [2] -6.65% | [3] -7.4% | [4] 3.2% | [5] 10.3% | [6] 4.9%

CC(=O)NCCN1CCN(C(C)=O)CC1
inactive: [1] 10.1% | [2] 10.7% | [3] -8.7% | [4] -37% | [5] -13.8% | [6] -15.2%

NC1CC(=O)c2sccc21 (stereo unspecified)
inactive: [1] 9.8% | [2] 2.15% | [3] 16.8% | [4] 9.2% | [5] 17.8% | [6] 1.25%

CC[N+](CC)(CC)CCCC[P+](CC)(CC)CC
inactive: [1] 15.8% | [2] -9.15% | [3] 8.8% | [4] 9.9% | [5] 10.2% | [6] 13.7%

COc1c(OC)c(C2(O)C(=O)N(C)c3ccccc32)c2c(c1C1(O)C(=O)N(C)c3ccccc31)OCO2 (stereo unspecified)
inactive: [1] 4.25% | [2] 1.7% | [3] -14.9% | [4] 1.2% | [5] 3.05% | [6] 22.9%

O=C(O)c1ccc(C2CCCCC2O)cc1 (stereo unspecified)
inactive: [1] 2.05% | [2] 6.15% | [3] -9.2% | [4] -14.6% | [5] -2% | [6] 0.3%

CC(=O)c1ccc(C(C)=O)c(OCc2ccccc2)c1
inactive: [1] -4.45% | [2] -12.4% | [3] -8.25% | [4] -27.9% | [5] -5.95% | [6] -5.05%

Nc1cc(S(=O)(=O)O)cc2ccc(S(=O)(=O)O)cc12
inactive: [1] -4.15% | [2] 6.75% | [3] -14.6% | [4] -4.35% | [5] -5.65% | [6] 3.95%

NNC(=O)/C(=C/c1cccc([N+](=O)[O-])c1)NC(=O)c1ccccc1
inactive: [1] -41.4% | [2] -25.4% | [3] -15.9% | [4] 7.5% | [5] -16.4% | [6] -24.1%

CC1=C(C(=O)NNC(=O)c2ccccc2O)CC(C(=O)NNC(=O)c2ccccc2O)=C(C)N1
inactive: [1] 45.5% | [2] 40.5% | [3] 10.5% | [4] 17.2% | [5] 64.2% | [6] 32.4%

CCc1ccc(NC(=S)NC(=O)c2ccccc2OC)cc1
inactive: [1] 10.6% | [2] 7.05% | [3] 9.3% | [4] 21.1% | [5] 20.4% | [6] 3.95%

CC(=O)c1ccc2c(Br)ccc3c2c1CC3
inactive: [1] 12.3% | [2] 10.3% | [3] 4.25% | [4] 10.4% | [5] 16.1% | [6] 9.55%

CC(C)c1ccc(C(=O)OCC2CCCO2)cc1 (stereo unspecified)
inactive: [1] 7.95% | [2] 13.1% | [3] 6.5% | [4] -13.7% | [5] -5.3% | [6] 3.65%

NC(=O)c1ccccc1[N+](=O)[O-]
inactive: [1] 3.75% | [2] -7% | [3] -16.4% | [4] 6.4% | [5] -16.1% | [6] -6.5%

C/C(C(=O)O)=C1\N=C(N)NC1=O
inactive: [1] -3.25% | [2] -2.9% | [3] -5.5% | [4] -36.9% | [5] -17.9% | [6] -14.4%

c1ccc(N2CCN(c3ccccc3)C2)cc1
inactive: [1] -33.8% | [2] -13.3% | [3] -12.8% | [4] 8.65% | [5] 9.1% | [6] 11.5%
